Measurements: PubChem BioAssay (EPA / NIEHS)
Inconclusive results are not listed. Active and inactive are the calls of the source. The calls were made as follows: active = hit-call score of the fitted dose curve at least 0.9, where 1 is the maximum; inconclusive = response in the unintended direction; inactive = score below 0.9.

Test system: guinea pig Leukotriene B4 Receptor (LTB4), gene 100379538
Assay: NVS_GPCR_gLTB4: NovaScreen (NVS) G Protein-Coupled Receptor Assay for guinea pig Leukotriene B4 Receptor (LTB4) (AID 2283247)
Method in brief: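 Radioligand displacement on guinea pig spleen membranes, filter-based scintillation counting 2 h after dosing. Primary duplicate single point at 25 uM; hits over threshold (e.g. 30% inhibition) run in concentration-response up to 50 uM, DMSO baseline.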

| SMILES | AC50 |
| --- | --- |
| Nc1ccc(Cc2ccc(N)cc2)cc1 | 2.83 µM (active) |
| CCC[CH2][Sn]([Cl])([CH2]CCC)[CH2]CCC | 15.8 µM (active) |
| C[C@]12C=CC3=C4CCC(=O)C=C4CC[C@H]3[C@@H]1CC[C@@H]2O | 2.88 µM (active) |

Target: human Serotonin, 5-Hydroxytryptamine Receptor 2A (5HT2A), HTR2A (gene 3356) (UniProt P28223)
Sequence (P28223 whole entry, looked up): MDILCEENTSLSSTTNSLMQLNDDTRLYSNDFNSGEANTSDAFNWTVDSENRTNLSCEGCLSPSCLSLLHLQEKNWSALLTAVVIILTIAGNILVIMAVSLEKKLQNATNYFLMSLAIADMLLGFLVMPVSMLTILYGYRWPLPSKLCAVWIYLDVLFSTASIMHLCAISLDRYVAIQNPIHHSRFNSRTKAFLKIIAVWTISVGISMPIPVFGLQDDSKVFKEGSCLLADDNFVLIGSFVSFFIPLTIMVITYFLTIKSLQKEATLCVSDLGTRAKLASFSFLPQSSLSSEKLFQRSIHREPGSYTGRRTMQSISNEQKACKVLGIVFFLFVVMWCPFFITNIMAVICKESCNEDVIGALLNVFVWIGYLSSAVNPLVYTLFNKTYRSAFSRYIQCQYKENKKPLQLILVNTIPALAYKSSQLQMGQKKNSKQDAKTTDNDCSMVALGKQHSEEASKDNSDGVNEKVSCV
Assay: NVS_GPCR_h5HT2A: NovaScreen (NVS) G Protein-Coupled Receptor Assay for human Serotonin, 5-Hydroxytryptamine Receptor 2A (5HT2A) (AID 2283249)
Method in brief: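 Human cortex membranes, cell-free radioligand binding; filter-based scintillation read 1.5 h after dosing. Duplicate screen at 25 uM first; displacement of specific binding (loss of signal) versus DMSO.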

| SMILES | outcome | AC50 |
| --- | --- | --- |
| COP(=S)(OC)SCN1C(=O)c2ccccc2C1=O | inactive | – |
| O=[N+]([O-])C(Br)(CO)CO | inactive | – |
| CCC[CH2][Sn]([Cl])([CH2]CCC)[CH2]CCC | – | 32.6 µM (active) |
| CC(C)(C)C(O)(CCc1ccc(Cl)cc1)Cn1cncn1 (stereo unspecified) | inactive | – |
| O=C(N[C@H](c1ccccc1)[C@@H]1CN2CCC1CC2)c1c(Cl)ccc(C(F)(F)F)c1Cl | – | 37.5 µM (active) |
| CCOC(=O)[C@]1(c2ccccc2)Oc2ccccc2[C@@H]1N | – | 3.91 µM (active) |

Test system: guinea pig Muscarinic, Peripheral (Mperiperal) Receptor, Non-selective Binding, gene 100379235
Assay: NVS_GPCR_gMPeripheral_NonSelective: NovaScreen (NVS) G Protein-Coupled Receptor Assay for guinea pig Muscarinic, Peripheral (Mperiperal) Receptor, Non-selective Binding (AID 2283250)
Method in brief: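 Guinea pig bladder membranes, radioligand binding read 1 h after dosing by filter scintillation counting; loss of signal vs DMSO. Primary duplicate screen at 25 uM, then concentration-response up to 50 uM.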

| SMILES | AC50 | outcome |
| --- | --- | --- |
| CCC[CH2][Sn]([Cl])([CH2]CCC)[CH2]CCC | 9.81 µM (active) | – |
| [Cl-].[Cl-].[Hg+2] | 9.07 µM (active) | – |
| O=C(Oc1ccc(Br)cc1)N1CCN2CCC1CC2 | 15 µM (active) | – |
| O=C(N[C@H](c1ccccc1)[C@@H]1CN2CCC1CC2)c1c(Cl)ccc(C(F)(F)F)c1Cl | – | inactive |
| CCOC(=O)[C@]1(c2ccccc2)Oc2ccccc2[C@@H]1N | 13.3 µM (active) | – |
| O=[N+]([O-])c1ccc(Oc2ccc(Cl)cc2Cl)cc1 | – | inactive |

Target: human Serotonin, 5-Hydroxytryptamine Receptor 5A (5HT5A), HTR5A (gene 3361) (UniProt P47898)
Sequence (P47898 whole entry, looked up): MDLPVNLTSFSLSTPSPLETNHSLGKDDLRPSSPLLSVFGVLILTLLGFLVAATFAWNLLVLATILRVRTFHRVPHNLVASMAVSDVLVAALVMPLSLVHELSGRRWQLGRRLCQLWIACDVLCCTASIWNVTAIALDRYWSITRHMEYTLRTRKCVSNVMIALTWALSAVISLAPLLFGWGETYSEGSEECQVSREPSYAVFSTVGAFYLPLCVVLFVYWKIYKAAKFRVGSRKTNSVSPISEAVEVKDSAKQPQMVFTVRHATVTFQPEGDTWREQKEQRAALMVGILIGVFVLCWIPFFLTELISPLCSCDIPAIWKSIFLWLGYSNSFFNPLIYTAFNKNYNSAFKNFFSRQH
Assay: NVS_GPCR_h5HT5A: NovaScreen (NVS) G Protein-Coupled Receptor Assay for human Serotonin, 5-Hydroxytryptamine Receptor 5A (5HT5A) (AID 2283251)
Method in brief: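 Cell-free radioligand displacement binding on HEK293-derived membrane protein, 1 h incubation, filter-based scintillation counting. Primary screen in duplicate at 25 uM, actives followed in concentration series; loss of signal fitted versus DMSO.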

| SMILES | AC50 |
| --- | --- |
| CCC[CH2][Sn]([Cl])([CH2]CCC)[CH2]CCC | 2.07 µM (active) |
| CCCCCCCCn1sccc1=O | 26 µM (active) |
| [Cl-].[Cl-].[Hg+2] | 1.59 µM (active) |
| CCOC(=O)[C@]1(c2ccccc2)Oc2ccccc2[C@@H]1N | 0.659 µM (active) |

Target: guinea pig Opioid, Kappa 1 Receptor (OpiateK), OPRK1 (gene 100135587) (UniProt P41144)
Sequence (P41144 whole entry, looked up): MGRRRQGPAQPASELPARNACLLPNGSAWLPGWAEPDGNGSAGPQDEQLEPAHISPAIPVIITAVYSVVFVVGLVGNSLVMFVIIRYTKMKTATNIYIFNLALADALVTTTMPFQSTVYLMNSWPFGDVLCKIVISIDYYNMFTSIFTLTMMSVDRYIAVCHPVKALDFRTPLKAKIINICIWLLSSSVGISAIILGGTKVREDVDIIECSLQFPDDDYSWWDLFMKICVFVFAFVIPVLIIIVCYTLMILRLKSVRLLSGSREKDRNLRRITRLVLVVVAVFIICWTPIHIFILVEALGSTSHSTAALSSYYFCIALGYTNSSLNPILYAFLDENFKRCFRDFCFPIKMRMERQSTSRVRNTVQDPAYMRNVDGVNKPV
Assay: NVS_GPCR_gOpiateK: NovaScreen (NVS) G Protein-Coupled Receptor Assay for guinea pig Opioid, Kappa 1 Receptor (OpiateK) (AID 2283252);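 also: radioligand displacement from kappa opioid receptor in guinea pig cerebellar membranes; active means reduced radioligand binding relative to DMSO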
Method in brief: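 Signal is scintillation counts of filter-trapped radioligand bound to guinea pig cerebellar membrane receptor, measured 2 hours post-dosing. Activity is loss of binding versus DMSO, first at 25 uM in duplicate, then as concentration series for actives.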

| SMILES | outcome | AC50 |
| --- | --- | --- |
| CCCCCOC(=O)c1ccccc1C(=O)OCCCCC | inactive | – |
| O=[N+]([O-])C(Br)(CO)CO | – | 25 µM (active) |
| CCC[CH2][Sn]([Cl])([CH2]CCC)[CH2]CCC | – | 14.5 µM (active) |
| CC(C)N(Cc1ccccc1)C(=O)C(C)(C)C | – | 15.7 µM (active) |
| CCCCCCCCn1sccc1=O | – | 18.2 µM (active) |
| [Cl-].[Cl-].[Hg+2] | – | 13.5 µM (active) |
| CCCSC(=O)N(CCC)CCC | inactive | – |
| O=C(N[C@H](c1ccccc1)[C@@H]1CN2CCC1CC2)c1c(Cl)ccc(C(F)(F)F)c1Cl | – | 0.0235 µM (active) |

Target: human Serotonin, 5-Hydroxytryptamine Receptor 6 (5HT6), HTR6 (gene 3362) (UniProt P50406)
Sequence (P50406 whole entry, looked up): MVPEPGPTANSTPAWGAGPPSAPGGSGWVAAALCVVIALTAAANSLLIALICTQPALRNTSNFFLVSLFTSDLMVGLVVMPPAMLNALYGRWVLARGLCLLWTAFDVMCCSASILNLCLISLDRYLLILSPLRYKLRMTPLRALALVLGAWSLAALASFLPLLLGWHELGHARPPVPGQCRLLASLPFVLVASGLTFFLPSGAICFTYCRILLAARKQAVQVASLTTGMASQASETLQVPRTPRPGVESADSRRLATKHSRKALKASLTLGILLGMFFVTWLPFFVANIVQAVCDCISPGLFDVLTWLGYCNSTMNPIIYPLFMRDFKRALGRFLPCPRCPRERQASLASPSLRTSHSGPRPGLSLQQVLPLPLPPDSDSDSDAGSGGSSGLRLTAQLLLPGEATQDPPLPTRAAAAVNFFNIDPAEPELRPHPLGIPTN
Assay: NVS_GPCR_h5HT6: NovaScreen (NVS) G Protein-Coupled Receptor Assay for human Serotonin, 5-Hydroxytryptamine Receptor 6 (5HT6) (AID 2283253)
Method in brief: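 Radioligand binding to 5HT6 in HEK293-derived membranes, cell-free, 1 h after dosing; bound ligand measured by filter-based scintillation counting. Primary screen in duplicate at 25 uM; actives retested in concentration series.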

| SMILES | outcome | AC50 |
| --- | --- | --- |
| CCCCCOC(=O)c1ccccc1C(=O)OCCCCC | inactive | – |
| CCC[CH2][Sn]([Cl])([CH2]CCC)[CH2]CCC | – | 5.51 µM (active) |
| [Cl-].[Cl-].[Hg+2] | – | 1.56 µM (active) |
| CCOC(=O)[C@]1(c2ccccc2)Oc2ccccc2[C@@H]1N | – | 0.824 µM (active) |
| O=[N+]([O-])c1ccc(Oc2ccc(Cl)cc2Cl)cc1 | inactive | – |

Target: human Adenosine A1 Receptor (AdoRA1), ADORA1 (gene 134) (UniProt P30542)
Sequence (P30542 whole entry, looked up): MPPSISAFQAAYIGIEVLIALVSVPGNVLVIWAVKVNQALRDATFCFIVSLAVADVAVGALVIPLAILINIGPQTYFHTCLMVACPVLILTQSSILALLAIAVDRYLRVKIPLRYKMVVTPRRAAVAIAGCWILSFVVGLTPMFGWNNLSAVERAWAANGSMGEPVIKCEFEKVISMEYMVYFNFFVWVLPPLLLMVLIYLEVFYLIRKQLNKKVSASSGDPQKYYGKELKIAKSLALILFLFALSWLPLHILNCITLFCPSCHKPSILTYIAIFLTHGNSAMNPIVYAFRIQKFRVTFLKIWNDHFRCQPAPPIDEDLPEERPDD
Assay: NVS_GPCR_hAdoRA1: NovaScreen (NVS) G Protein-Coupled Receptor Assay for human Adenosine A1 Receptor (AdoRA1) (AID 2283254)
Method in brief: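 Radioligand binding was run on human cortical membranes, cell-free, with filter-based scintillation counting 1 h after dosing. The primary screen was duplicate at 25 uM, followed by concentration series. Signal loss versus DMSO was fitted positive-direction.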

| SMILES | AC50 | outcome |
| --- | --- | --- |
| COP(=S)(OC)SCN1C(=O)c2ccccc2C1=O | 13.7 µM (active) | – |
| CCC[CH2][Sn]([Cl])([CH2]CCC)[CH2]CCC | 25 µM (active) | – |
| Cc1cccc(N)c1N | 8.22 µM (active) | – |
| Nc1ccc(N=Nc2ccccc2)cc1 | – | inactive |

Target: human Serotonin, 5-Hydroxytryptamine Receptor 7 (5HT7), HTR7 (gene 3363) (UniProt P34969)
Sequence (P34969 whole entry, looked up): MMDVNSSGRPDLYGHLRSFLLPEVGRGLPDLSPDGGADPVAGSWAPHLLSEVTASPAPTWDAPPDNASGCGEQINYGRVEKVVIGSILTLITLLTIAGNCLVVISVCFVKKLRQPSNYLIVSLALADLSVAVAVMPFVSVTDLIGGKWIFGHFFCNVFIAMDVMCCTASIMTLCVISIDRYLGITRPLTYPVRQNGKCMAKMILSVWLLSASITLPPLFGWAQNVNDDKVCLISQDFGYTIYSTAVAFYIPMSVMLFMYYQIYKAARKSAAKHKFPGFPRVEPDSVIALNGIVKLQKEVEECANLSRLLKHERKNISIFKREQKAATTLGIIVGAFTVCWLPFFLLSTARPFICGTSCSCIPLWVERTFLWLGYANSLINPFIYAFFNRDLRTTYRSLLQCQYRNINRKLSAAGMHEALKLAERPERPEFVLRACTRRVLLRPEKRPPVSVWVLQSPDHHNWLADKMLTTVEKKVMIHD
Assay: NVS_GPCR_h5HT7: NovaScreen (NVS) G Protein-Coupled Receptor Assay for human Serotonin, 5-Hydroxytryptamine Receptor 7 (5HT7) (AID 2283255);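 also: hits reduce specific radioligand binding relative to DMSO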
Method in brief: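 Radioligand displacement on membranes from CHO cells expressing human 5HT7, 1 h incubation, filter-based scintillation counting. Primary screen used a single 25 uM concentration in duplicate; actives were followed up in concentration series.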

| SMILES | AC50 | outcome |
| --- | --- | --- |
| CCC[CH2][Sn]([Cl])([CH2]CCC)[CH2]CCC | 0.354 µM (active) | – |
| CCCCCCCCn1sccc1=O | 17.9 µM (active) | – |
| CCN(CC)CCO | – | inactive |
| [Cl-].[Cl-].[Hg+2] | 0.928 µM (active) | – |
| O=C(N[C@H](c1ccccc1)[C@@H]1CN2CCC1CC2)c1c(Cl)ccc(C(F)(F)F)c1Cl | 28.5 µM (active) | – |
| CCOC(=O)[C@]1(c2ccccc2)Oc2ccccc2[C@@H]1N | 0.0948 µM (active) | – |
| CCCCCCCCOC(=O)c1ccc(C(=O)OCCCCCCCC)c(C(=O)OCCCCCCCC)c1 | – | inactive |

Target: human Adenosine A2a Receptor (AdoRA2a), ADORA2A (gene 135) (UniProt P29274)
Sequence (P29274 whole entry, looked up): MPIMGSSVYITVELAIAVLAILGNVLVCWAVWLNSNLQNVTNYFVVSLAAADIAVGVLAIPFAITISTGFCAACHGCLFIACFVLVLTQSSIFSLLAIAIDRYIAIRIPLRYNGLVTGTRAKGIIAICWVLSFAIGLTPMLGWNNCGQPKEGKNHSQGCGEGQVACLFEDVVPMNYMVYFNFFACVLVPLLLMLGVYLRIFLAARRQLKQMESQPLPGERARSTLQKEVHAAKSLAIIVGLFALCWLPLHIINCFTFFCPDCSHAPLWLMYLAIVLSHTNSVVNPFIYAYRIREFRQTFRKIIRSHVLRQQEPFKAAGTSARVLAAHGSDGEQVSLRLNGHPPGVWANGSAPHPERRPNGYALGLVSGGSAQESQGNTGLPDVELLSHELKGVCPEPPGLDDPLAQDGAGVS
Assay: NVS_GPCR_hAdoRA2a: NovaScreen (NVS) G Protein-Coupled Receptor Assay for human Adenosine A2a Receptor (AdoRA2a) (AID 2283256)
Method in brief: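 Cell-free radioligand binding on membranes from HEK293 expressing the receptor; competitive displacement read 1.5 h after dosing by filter-based scintillation counting. Primary screen in duplicate at 25 uM; actives followed in concentration series, with DMSO as baseline.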

| SMILES | AC50 |
| --- | --- |
| CC(C)(O)c1cnn2c(-c3ccc(F)c(-c4c(F)cccc4C#N)c3)cnc2n1 | 0.0738 µM (active) |
| CCC[CH2][Sn]([Cl])([CH2]CCC)[CH2]CCC | 6.46 µM (active) |
| CCNS(=O)(=O)C(F)(F)C(F)(F)C(F)(F)C(F)(F)C(F)(F)C(F)(F)C(F)(F)C(F)(F)F | 14.5 µM (active) |
| [Cl-].[Cl-].[Hg+2] | 5.19 µM (active) |
| Nc1ccc(Cl)cc1N | 2.4 µM (active) |
| Cc1cccc(N)c1N | 4.24 µM (active) |

Target: human Adrenergic, Alpha 2A Receptor (Adra2A), ADRA2A (gene 150) (UniProt P08913)
Sequence (P08913 whole entry, looked up): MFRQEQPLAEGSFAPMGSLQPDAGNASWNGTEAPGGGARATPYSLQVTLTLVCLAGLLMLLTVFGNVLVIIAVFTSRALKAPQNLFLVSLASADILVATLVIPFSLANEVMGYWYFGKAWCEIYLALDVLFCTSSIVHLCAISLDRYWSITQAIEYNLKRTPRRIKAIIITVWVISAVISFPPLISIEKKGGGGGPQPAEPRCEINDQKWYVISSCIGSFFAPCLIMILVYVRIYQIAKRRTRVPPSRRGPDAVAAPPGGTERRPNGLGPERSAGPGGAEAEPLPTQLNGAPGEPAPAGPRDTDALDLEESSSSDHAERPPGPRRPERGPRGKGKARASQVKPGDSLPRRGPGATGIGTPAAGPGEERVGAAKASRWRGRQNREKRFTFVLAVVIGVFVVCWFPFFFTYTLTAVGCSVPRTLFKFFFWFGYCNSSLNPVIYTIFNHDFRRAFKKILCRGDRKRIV
Assay: NVS_GPCR_hAdra2A: NovaScreen (NVS) G Protein-Coupled Receptor Assay for human Adrenergic, Alpha 2A Receptor (Adra2A) (AID 2283257)
Method in brief: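 Radioligand filter-binding was run on HT29-derived membranes, cell-free, read by scintillation counting 1 h after dosing. Primary screening was in duplicate at 25 uM, with concentration series in follow-up. Loss of signal versus DMSO indicates displacement.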

| SMILES | AC50 | outcome |
| --- | --- | --- |
| CCC[CH2][Sn]([Cl])([CH2]CCC)[CH2]CCC | 3.65 µM (active) | – |
| CCCCCCCCn1sccc1=O | – | inactive |
| [Cl-].[Cl-].[Hg+2] | 2.23 µM (active) | – |
| CCOC(=O)[C@]1(c2ccccc2)Oc2ccccc2[C@@H]1N | 6.2 µM (active) | – |

Target: human Adrenergic, Beta 1 Receptor (Adrb1), ADRB1 (gene 153) (UniProt P08588)
Sequence (P08588 whole entry, looked up): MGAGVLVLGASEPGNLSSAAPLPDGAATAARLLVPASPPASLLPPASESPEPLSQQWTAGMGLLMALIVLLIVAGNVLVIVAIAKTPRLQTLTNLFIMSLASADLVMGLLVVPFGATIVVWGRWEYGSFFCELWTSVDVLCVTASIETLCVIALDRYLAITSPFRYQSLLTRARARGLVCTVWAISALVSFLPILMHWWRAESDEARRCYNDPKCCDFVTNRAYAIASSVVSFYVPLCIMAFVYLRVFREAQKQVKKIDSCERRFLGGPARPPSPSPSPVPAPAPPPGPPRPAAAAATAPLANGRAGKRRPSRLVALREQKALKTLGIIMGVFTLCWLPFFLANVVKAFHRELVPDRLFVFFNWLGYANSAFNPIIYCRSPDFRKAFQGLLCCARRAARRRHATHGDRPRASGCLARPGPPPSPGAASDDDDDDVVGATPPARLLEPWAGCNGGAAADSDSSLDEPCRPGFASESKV
Assay: NVS_GPCR_hAdrb1: NovaScreen (NVS) G Protein-Coupled Receptor Assay for human Adrenergic, Beta 1 Receptor (Adrb1) (AID 2283258)
Method in brief: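 Cell-free radioligand displacement on receptor from human neuroepithelioma cells; 2 h after dosing, filter-based scintillation counting. Primary screen in duplicate at 25 uM, actives retested in concentration series; loss of signal vs DMSO baseline.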

| SMILES | outcome | AC50 |
| --- | --- | --- |
| CCCCCOC(=O)c1ccccc1C(=O)OCCCCC | inactive | – |
| CCC[CH2][Sn]([Cl])([CH2]CCC)[CH2]CCC | – | 1.25 µM (active) |
| CCCCCCCCn1sccc1=O | – | 12.2 µM (active) |
| [Cl-].[Cl-].[Hg+2] | – | 0.303 µM (active) |
| O=C(N[C@H](c1ccccc1)[C@@H]1CN2CCC1CC2)c1c(Cl)ccc(C(F)(F)F)c1Cl | – | 37.5 µM (active) |
| CCOC(=O)[C@]1(c2ccccc2)Oc2ccccc2[C@@H]1N | – | 1.41 µM (active) |
| O=[N+]([O-])c1ccc(Oc2ccc(Cl)cc2Cl)cc1 | inactive | – |
| CCCCCCCCOC(=O)c1ccc(C(=O)OCCCCCCCC)c(C(=O)OCCCCCCCC)c1 | inactive | – |
